For seven molecules, Potency and viability (% of control) results are on record in PubChem BioAssay (NCATS).

Inconclusive results are not listed. A call without a number means that no potency is given here. A number with no mark means an inactive call. Active and inactive are the calls of the source. Calls follow the shape of the dose curve; as a rule, active = well fitted cell-killing curve with a large enough effect; inconclusive = small, poorly fitted or top-dose-only effect, or effect the other way; inactive = no such curve, though single readings can be large or run the other way.
Potency is read from the fitted curve at half-maximal effect.

A short description of the assay: Viability qHTS for spleen associated tyrosine kinase inhibitor (SYKi) naive MV4-11 cells (AID 1963823). Also: nearly all actives have a fitted effect of over 40% in size. The following applies: MV4-11 AML viability, CellTiter-Glo luminescence, 72 h; series mostly up to 45 µM. The gist of the method:
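Cells: MV4-11, SYK inhibitor naive, 500 per well. Treatment: library compounds, 72 hr, 37 C, 5% CO2. Read-out: CellTiter-Glo luminescence after 10 min RT.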
Regarding `Cc1cc(-c2nc(-c3ccc(OC(F)(F)F)cc3)no2)nn1Cc1ccnc(N2CCN(C3CC3)CC2)c1`, the Potency entry is “inactive”.
`CC(=O)/C=C/C1C(C)CC(O[C@@H]2O[C@H](CO)[C@@H](O)[C@H](O)[C@H]2O)CC1(C)C` (some centres not stated): the Potency entry was “inactive”.
The same measure, in the same setting: the entry for `COC(=O)Cc1cc2c(c([N+](=O)[O-])c1)N(C(=O)CC[C@H](N)C(=O)O)CC2` is “inactive”; for `C[C@@H]1O[C@@H](OC[C@H]2O[C@@H](OCC3CCC4CC3C4(C)C)[C@H](O)[C@@H](O)[C@@H]2O)[C@H](O)[C@H](O)[C@H]1O` (some centres not stated) it is “inactive”; for `CN(C)Cc1ccc(-c2cnn3c(-c4cccc(NC(=O)c5cccc(C(F)(F)F)c5)c4)ccnc23)cc1` it is 2.91 µM (active).
On to `C=CC(C)(CC/C=C(\C)C(=O)OC[C@H]1O[C@@H](OC(C)(C=C)CC/C=C(\C)C(=O)O[C@H]2[C@H](O)[C@@H](O)[C@H](OC(C)(C=C)CC/C=C(\C)C(=O)O)O[C@@H]2CO)[C@H](O)[C@@H](O)[C@@H]1O)O[C@@H]1O[C@H](CO)[C@@H](O)[C@H](O)[C@H]1O` (some centres not stated), for which the viability (% of control) is 81.1% [at 9.25 µM].
As for `C[C@@H]1O[C@@H](O[C@H]2[C@H](O)[C@@H](O)[C@H](OC[C@H]3O[C@@H](OC(=O)[C@]45CCC(C)(C)C[C@H]4C4=CCC6[C@@]7(C)CC[C@H](O[C@@H]8OC[C@H](O)[C@H](O[C@@H]9O[C@H](CO)[C@@H](O)[C@H](O)[C@H]9O)[C@H]8O)[C@@](C)(CO)C7CC[C@@]6(C)[C@]4(C)CC5)[C@H](O)[C@@H](O)[C@@H]3O)O[C@@H]2CO)[C@H](O)[C@H](O)[C@H]1O` (some centres not stated), the viability (% of control) is 98% [at 9.25 µM].
